CYP2C19 activ: human CYP2C19 activators, primary screen, biochemical, luminescence. Cytochrome P450 2C19 (Homo sapiens), P33261. recombinant CYP2C19, luciferin-H EGE luminescence; active compounds read high; 0 = fully inhibited enzyme, 1 = untreated enzyme. activation factor at 5 µM. 96,000 tested, under 10 active. AID 1025, 2008;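 active = activation factor of at least 2 at 5 µM in the primary screen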;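 also: 0 = wells with 2.5 mM tranylcypromine and 1 = vehicle-only wells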
CYP2C9 inh: blockers of cytochrome P450 2C9 activity – biochemical, luminescence, ADME assay, primary screen; inhibition, % at 5 µM; 20% of 96,000 active; P11712; CYP2C9 Supersomes, luciferin-H conversion; AID 777, 2007;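 active = blocking of liver enzyme CYP2C9 beyond about 50% at 5 µM, limit read from the data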
Target sequence (P11712 whole entry, looked up): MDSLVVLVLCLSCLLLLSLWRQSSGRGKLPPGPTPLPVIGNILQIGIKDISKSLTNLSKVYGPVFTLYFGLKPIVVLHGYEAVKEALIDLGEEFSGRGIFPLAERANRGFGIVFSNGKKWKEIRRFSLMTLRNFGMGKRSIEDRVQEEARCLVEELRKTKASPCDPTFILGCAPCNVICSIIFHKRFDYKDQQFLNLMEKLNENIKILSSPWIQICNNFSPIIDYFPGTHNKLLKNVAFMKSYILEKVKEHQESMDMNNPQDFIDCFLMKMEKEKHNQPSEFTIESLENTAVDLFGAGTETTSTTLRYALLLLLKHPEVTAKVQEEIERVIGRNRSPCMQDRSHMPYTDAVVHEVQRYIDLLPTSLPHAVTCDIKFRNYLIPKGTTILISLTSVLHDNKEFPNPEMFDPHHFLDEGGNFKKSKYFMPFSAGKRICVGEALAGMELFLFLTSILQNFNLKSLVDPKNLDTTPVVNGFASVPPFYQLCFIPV
CYP2C9 act: human CYP2C9 activators, primary screen, biochemical, luminescence; Cytochrome P450 2C9 (Homo sapiens), P11712; 1.4% of 96,000 active; activation factor at 5 µM; AID 1024, 2008; recombinant CYP2C9, luciferin-H conversion; active compounds read high; factor 1 = untreated enzyme, 0 = blocked;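 active = activation factor of 2 or more for CYP2C9 at a 5 µM dose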;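 also: 0 = sulfaphenazole-blocked wells and 1 = vehicle-only wells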
CYP2C19 inh: blockers of cytochrome P450 2C19 activity – biochemical, luminescence, ADME assay, primary screen; CYP2C19 Supersomes, luciferin-H EGE luminescence, 30 min; inhibition, % at 5 µM; 21% of 96,000 active;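 active = CYP2C19 inhibition above a set limit at 5 µM in the primary screen, cut at about 50% in these data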;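 also: plate controls were negative control wells for no effect and 2.5 mM tranylcypromine positive control for full effect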
* = called active by the depositor. Sampled rows, rich in hits. Any-hit rate of the full collection: about 31%.

SMILES	CYP2C19 activ	CYP2C9 inh	CYP2C9 act	CYP2C19 inh
COc1cccc(-c2nnc3n2N=C(C(C)(C)C)CS3)c1	0.3	30	0.7	68*
CCN(CC)c1ccc(C=Nc2ccc(N(C)C)cc2)c(O)c1	0.9	-69	1.7	14
CN(C)c1nc(-c2ccccc2)c2cnn(Cc3ccccc3)c2n1	0.3	35	0.7	67*
Cn1c(C(=O)N(Cc2ccccc2)Cc2cccs2)cc2sccc21	0.5	73*	0.3	47
COc1cc2nc(SCc3ccc(Cl)cc3Cl)n(Cc3cccs3)c(=N)c2cc1OC	0.7	74*	0.3	26
CCCCN(C(=S)Nc1ccccc1)C1CCS(=O)(=O)C1 (stereo not drawn)	1	-10	1.1	4
CCOC(=O)CSc1nnc(CSc2nc3sc4c(c3c(=O)[nH]2)CCC4)n1-c1ccccc1	0.7	57*	0.4	27
O=C(/C=C/Nc1ccccc1Br)c1ccccn1	0.8	-1	1	23
CCOc1ccc(CN(C(=O)c2ccco2)C2CCS(=O)(=O)C2)cc1 (stereo not drawn)	0.8	14	0.9	18
COC(=O)c1cc(F)c(-n2cncn2)c(F)c1	0.3	9	0.9	70*
O=c1oc(-c2ccccc2NS(=O)(=O)c2ccccc2)nc2ccccc12	0.9	16	0.8	7
Cn1cc(SCC(=O)N2CCCc3ccccc32)c2ccccc21	0	18	0.8	98*
CCOC(=O)N1CCN(C(=O)c2cnn(-c3ccccc3)c2NC(=O)c2ccccc2F)CC1	1.1	-24	1.2	-10
O=c1cc(CN2CCc3ccccc32)nc2sccn12	0.4	67*	0.3	57*
C(=N\n1cnnc1)/c1cccc(Oc2ccccc2)c1	0.2	57*	0.4	77*
O=C(Nc1ccc2c(c1)OCO2)C(c1ccccc1)N1CCC2(CC1)OCCO2 (stereo not drawn)	0.1	79*	0.2	90*
Cc1nc2ccc(S(=O)(=O)NCC(=O)N3CCc4ccccc4C3)cc2s1	0.3	37	0.6	66*
Cc1ccc(S(=O)(=O)NCCn2c(C)cc3ccccc32)cc1	0.3	68*	0.3	67*
Cc1onc(-c2c(F)cccc2Cl)c1C(=O)N1CCc2ccccc21	0.4	40	0.6	63*
CCCCNC(=O)CNC(=O)c1cccs1	0.7	14	0.9	30
Cn1ccnc1SCC(=O)Nc1cccc(O)c1	0.9	9	0.9	6
O=C(COC(=O)C1(c2ccccc2)CC1)N1CCN(c2ccc(F)cc2)CC1	0.2	-6	1.1	77*
Cc1cc(N2C(=O)C3C4c5ccccc5C(c5ccccc54)C3C2=O)no1 (stereo not drawn)	0.2	59*	0.4	80*
COc1cc(S(=O)(=O)n2nc(C)cc2C)c(OC)cc1Cl	0.2	29	0.7	83*
O=C(OCC(=O)N1CCN(c2ccccc2)CC1)c1ccco1	0.7	12	0.9	25
SMILES	CYP2C19 activ	CYP2C9 inh	CYP2C9 act	CYP2C19 inh
COCCOC(=O)c1c(C)oc2ccc(OCc3cc(C(=O)OC)oc3C)cc12	0.6	56*	0.4	43
CCOc1cc(C#N)c(NC(=O)c2cccnc2Cl)cc1OCC	1.1	65*	0.3	-7
O=C(Cn1cc2c(n1)CCCC2)Nc1ccccc1Cl	0.9	19	0.8	12
CSc1nc2ccc(NS(=O)(=O)c3ccc4c(c3)OCCO4)cc2s1	0	84*	0.2	100*
Cc1ccccc1C(=O)NN(C)c1nc2ccccc2nc1C(F)(F)F	0.9	-34	1.3	10
O=C(COC(=O)COc1ccccc1)Nc1ccccc1OC(F)F	0.9	-15	1.2	14
Cc1ccc(N2CC(C(=O)N3CCN(C(=O)c4ccco4)CC3)CC2=O)cc1 (stereo not drawn)	1	8	0.9	4
Cc1ccnc(SCCn2c(N3CCCCC3)nc3c2c(=O)[nH]c(=O)n3C)n1	0.9	16	0.8	6
O=c1[nH]c2cc(Cl)cc(Cl)c2[nH]c1=O	0.9	8	0.9	6
Cc1cc(-c2c(C)[nH]n(-c3ccc(Cl)cc3)c2=O)n(-c2ccccc2)n1	0.9	91*	0.1	8
CC(=O)Nc1ccc(S(=O)(=O)N2CCC(NC(=O)c3ccco3)CC2)cc1	0.9	26	0.7	9

Screening results: PubChem, Sanford-Burnham Center for Chemical Genomics
